{
  "source": "PubChem BioAssay AID2551",
  "about": "(National Center for Advancing Translational Sciences (NCATS), 2010)",
  "note": "Among all 310,000 compounds or so, about 17,000 (5.5%) were called active. Roughly 11% stayed inconclusive and do not appear here. The sample as a whole holds a higher share of actives than the screen did. Values without a mark were called inactive. Calls come from the whole dose curve; as a rule, active = well fitted inhibition curve with a large enough effect; inconclusive = small, poorly fitted or top-dose-only effect, or effect the other way; inactive = no such curve, though single readings can be large or run the other way. % is set by controls: 0 for no effect and ±100 for the full control effect; potency is the fitted concentration of half-maximal effect.",
  "data": [
    {"biological_target": "Nuclear receptor ROR-gamma (Mus musculus) (UniProt P51450)", "sequence (P51450 whole entry, looked up, the tested form may be a part)": "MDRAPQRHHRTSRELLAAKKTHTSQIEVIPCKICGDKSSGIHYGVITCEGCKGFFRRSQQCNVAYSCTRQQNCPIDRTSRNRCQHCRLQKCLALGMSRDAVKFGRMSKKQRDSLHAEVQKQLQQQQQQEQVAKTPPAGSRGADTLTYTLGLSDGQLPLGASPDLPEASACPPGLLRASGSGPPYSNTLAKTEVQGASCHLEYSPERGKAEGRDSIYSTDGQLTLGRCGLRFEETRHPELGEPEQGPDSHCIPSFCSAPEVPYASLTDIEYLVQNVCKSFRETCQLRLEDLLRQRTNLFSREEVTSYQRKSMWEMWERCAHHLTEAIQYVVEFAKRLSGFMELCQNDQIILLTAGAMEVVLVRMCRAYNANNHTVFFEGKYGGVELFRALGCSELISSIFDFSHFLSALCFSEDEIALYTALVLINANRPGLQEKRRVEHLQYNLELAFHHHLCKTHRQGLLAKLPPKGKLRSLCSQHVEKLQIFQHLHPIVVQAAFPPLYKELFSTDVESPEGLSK", "experiment": "qHTS for inhibitors of ROR gamma transcriptional activity; note: nearly all actives have a fitted effect of over 60% in size", "details": "Drosophila S2 Gal4-RORgamma UAS-luciferase reporter, 20 h; series mostly up to 53.6 µM; activity change, negative = inhibition: at the top concentration", "in_short": "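In this cell-based reporter format, copper sulfate (700 uM final) drives Gal4–ROR gamma fusion expression from a metallothionein promoter in Drosophila Schneider cells; compounds preincubated 1 hr, reporter read after 20 hr at ambient temperature.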", "values": [
      {"smiles": "Cc1cccc(NC(=S)NCCc2ccc(Cl)cc2)c1C", "Potency": "5.62 µM (active)"},
      {"smiles": "CCCCN(CCCC)CCNC(=O)CN1C(=O)COc2ccc(S(=O)(=O)N3CCOCC3)cc21", "activity change, negative = inhibition": "-12.1%"},
      {"smiles": "CCOC(=O)N1CCN(CCC(=O)Nc2ccccc2)CC1", "activity change, negative = inhibition": "4.5%"},
      {"smiles": "N#CC1=C(SCc2ccccc2)NC(=O)C(C#N)C12CCCC2", "note": "(configuration not stated)", "activity change, negative = inhibition": "26.7% [at 0.365 µM]"},
      {"smiles": "COc1ccccc1N1CC(C(=O)Nc2nnc(SCC(=O)NCC3CCCO3)s2)CC1=O", "note": "(configuration not stated)", "activity change, negative = inhibition": "2.4%"},
      {"smiles": "CCN(C(=O)CN1C(=O)/C(=C/c2ccc(F)cc2)SC1=S)C1CCS(=O)(=O)C1", "note": "(configuration not stated)", "activity change, negative = inhibition": "-12.7%"},
      {"smiles": "COc1ccccc1/C=C/C(=O)NC(=S)N1CCOCC1", "Potency": "7.08 µM (active)"},
      {"smiles": "Fc1cc(F)c2nc(Nc3nc4c(F)cccc4s3)sc2c1", "Potency": "3.98 µM (active)"},
      {"smiles": "Cc1ccc(NC(=O)c2ccn(C(=O)Nc3ccccc3)n2)c(C)c1", "activity change, negative = inhibition": "4.67%"},
      {"smiles": "COc1ccc(C2=Nc3cc(C)ccc3OC2)cc1", "Potency": "10 µM (active)"},
      {"smiles": "CC(=N\\NC(=O)c1cc(Br)ccc1O)/C(=N/O)C(=O)Nc1ccccc1", "Potency": "7.94 µM (active)"},
      {"smiles": "COc1ccc(CC(=O)N2N=C(C)CC2(O)C(F)(F)F)cc1", "note": "(configuration not stated)", "Potency": "7.94 µM (active)"},
      {"smiles": "O=C(N/N=C/C=C/c1ccccc1)C1CC1(c1ccccc1)c1ccccc1", "note": "(configuration not stated)", "Potency": "8.91 µM (active)"},
      {"smiles": "Nc1nonc1-n1nnc(C(=O)N/N=C/c2c[nH]c3ccccc23)c1-c1ccccc1", "activity change, negative = inhibition": "3.13%"},
      {"smiles": "O=C(Nc1ccccc1)C1CCN(C(=O)c2ccc(Br)cc2)CC1", "activity change, negative = inhibition": "1.33%"},
      {"smiles": "O=C(Nc1ccccc1)/C(=C/c1ccc([N+](=O)[O-])cc1)NC(=O)c1ccccc1", "activity change, negative = inhibition": "-5.91%"},
      {"smiles": "CCCCCc1c(C)nc(N2CCN(Cc3ccc4c(c3)OCO4)CC2)[nH]c1=O", "activity change, negative = inhibition": "-4.87%"},
      {"smiles": "N#Cc1ccc(S(=O)(=O)NCC(=O)OCC(=O)NCCc2ccccc2)cc1", "activity change, negative = inhibition": "-1.08%"},
      {"smiles": "CCOC(=O)c1sc(NC(=O)c2cc(S(=O)(=O)N3CCOCC3)ccc2C)nc1C", "activity change, negative = inhibition": "5.65%"},
      {"smiles": "Cc1ccc2[nH]c(=O)c(CN(C)S(=O)(=O)c3cccc4nonc34)cc2c1", "activity change, negative = inhibition": "7.54%"},
      {"smiles": "COc1cc(NS(=O)(=O)c2ccc(NC(C)=O)cc2)cc(OC)c1", "activity change, negative = inhibition": "0%"},
      {"smiles": "COc1ccc2[nH]c(=O)c(CN(Cc3cccnc3)S(=O)(=O)c3ccccc3F)cc2c1", "activity change, negative = inhibition": "21.1%"},
      {"smiles": "Cn1c(=O)[nH]c(=O)c2c1nc(N1CCN(C(c3ccccc3)c3ccccc3)CC1)n2CCO", "activity change, negative = inhibition": "27.7%"},
      {"smiles": "CCCN1CNC(=S)N(CCc2ccccc2)C1", "Potency": "3.98 µM (active)"},
      {"smiles": "O=C(CCN1C(=O)[C@@H]2Cc3ccccc3CN2C1=O)NCc1ccccc1", "activity change, negative = inhibition": "-16.9%"},
      {"smiles": "CCOC(=O)N1CCN(C(=O)c2ccc3c(=O)n(CCc4ccc(OC)c(OC)c4)c(=O)[nH]c3c2)CC1", "activity change, negative = inhibition": "23.1%"},
      {"smiles": "O=C(CN1CCCCCC1)Nc1ccc(S(=O)(=O)N2CCCCC2)cc1", "activity change, negative = inhibition": "-0.816%"},
      {"smiles": "Cc1ccccc1Nc1nnc(C)c(=O)[nH]1", "activity change, negative = inhibition": "12.9%"},
      {"smiles": "Cc1cc(C)c(S(=O)(=O)Nc2c(C)n(C)n(-c3ccccc3)c2=O)cc1[N+](=O)[O-]", "activity change, negative = inhibition": "-8.36%"},
      {"smiles": "Cc1nc2ccc(C(=O)N/N=C/c3ccc(O)cc3)cc2[nH]1", "activity change, negative = inhibition": "1.66%"},
      {"smiles": "Cc1ccccc1NC(=S)Nc1cccc([N+](=O)[O-])c1", "activity change, negative = inhibition": "-34%"},
      {"smiles": "Nc1nc(SCc2cccc(Br)c2)n[nH]1", "activity change, negative = inhibition": "-10.9%"},
      {"smiles": "C/C(=N\\O)C1(C)N(O)C(C)(C)C(c2ccc(Br)cc2)=[N+]1[O-]", "note": "(configuration not stated)", "activity change, negative = inhibition": "9.2%"},
      {"smiles": "Cn1c(Nc2cccc(Cl)c2)nc2ccccc21", "activity change, negative = inhibition": "-6.74% [at 1.91 µM]"},
      {"smiles": "COc1c(Cl)cc(C(=O)Nc2ccc(Cl)cn2)cc1Cl", "activity change, negative = inhibition": "-2.59%"},
      {"smiles": "CC1CC(=O)Nc2ccccc2N1S(=O)(=O)c1cccs1", "note": "(configuration not stated)", "activity change, negative = inhibition": "-18.1%"},
      {"smiles": "COCCCNC(=S)NC(=O)c1ccccc1", "Potency": "12.6 µM (active)"},
      {"smiles": "COc1ccc(CN2CCNC(=O)C2CC(=O)NCc2cn[nH]c2-c2ccccc2)c(F)c1", "note": "(configuration not stated)", "activity change, negative = inhibition": "14.9%"},
      {"smiles": "Cc1cccc[n+]1CC(=O)c1ccccc1", "activity change, negative = inhibition": "-7.06%"},
      {"smiles": "O=C1C=CC(=O)N1c1ccc(N2CCCCC2)cc1", "Potency": "5.62 µM (active)"},
      {"smiles": "COc1ccc(NS(=O)(=O)c2ccc3oc(SCC(N)=O)nc3c2)cc1", "activity change, negative = inhibition": "43.4%"},
      {"smiles": "Cc1ccc(NS(=O)(=O)c2cc3c(cc2C)NC(=O)CO3)cc1", "activity change, negative = inhibition": "21.6%"},
      {"smiles": "CCOC(=O)c1ccc(NC(=O)Cn2nnc(-c3ccc(C)cc3)n2)cc1", "activity change, negative = inhibition": "-13.1%"},
      {"smiles": "COc1ccc(Sc2nc(-c3ccccc3)ncc2OC)cc1", "activity change, negative = inhibition": "3.03%"},
      {"smiles": "COC(=O)[C@@H](Cc1ccccc1)NC(=O)NCCc1ccccc1", "activity change, negative = inhibition": "12.9%"},
      {"smiles": "COCCNC(=O)C(c1ccc(C)cc1)N(C(=O)CCC(=O)Nc1ccccn1)c1cccc(C)c1", "note": "(configuration not stated)", "activity change, negative = inhibition": "2.25%"},
      {"smiles": "CCN(CCn1cccn1)Cc1cn[nH]c1-c1ccc(OC)cc1F", "activity change, negative = inhibition": "1.4%"},
      {"smiles": "CCC(C)N1CC(=O)N2Cc3[nH]c4ccccc4c3C[C@H]2C1=O", "note": "(some centres not stated)", "activity change, negative = inhibition": "-15.5%"},
      {"smiles": "O=c1oc2ccccc2cc1-c1csc(Nc2ccc(O)cc2)n1", "activity change, negative = inhibition": "21.7%"},
      {"smiles": "COc1ccc(OC)c(-n2c(-c3ccn[nH]3)n[nH]c2=S)c1", "activity change, negative = inhibition": "-4.51%"},
      {"smiles": "COc1cc(CO)ccc1OCC(=O)Nc1cccc2ccccc12", "activity change, negative = inhibition": "6.69%"},
      {"smiles": "CCCCc1nc2cc(C(=O)NCCc3cnn(C)c3)ccc2o1", "activity change, negative = inhibition": "32.8%"}
    ]}
  ]
}
